The nature of assay [1]: inhibitors of TNFa-induced NFkB p65 translocation, primary screen, imaging, HUVEC, MLSMR starter and 10KST1 sets (AID 438;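 active = inhibition above 20% together with a positive visual image hit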;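 note: compound added about 3h40 before a 20 min TNFalpha stimulation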;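 for inhibition: signal is the nuclear over cytoplasmic p65 intensity ratio per well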). The settings on record: HUVEC TNFa-induced p65 nuclear translocation; cell count: measured here: nuclei count (cytotoxicity indicator), at 2.08 µM; inhibition: at 2 µM, stronger effect = higher value, 0% TNFa-plus-vehicle, 100% no-TNFa wells.
Assay [2] is described as follows: reduction of polyQ htt aggregates in cells – imaging, exon1htt(103Q)mCFP cells, high-content imaging, primary screen (AID 483;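 active = visual image review flags a hit and inhibition of aggregation exceeds 20%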;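 note: compound exposure lasted 3 days before fixation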;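 for nuclei count: percent of the per-plate median nuclei count of sample wells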). To be noted: exon1htt(103Q)mCFP cell line, aggregate imaging, at 2 µM; inhibition of aggregation: stronger effect = higher value; nuclei count: measured here: cell count, toxicity.
Assay [3] in a line: endothelial E-selectin expression blockers – imaging, HUVEC, immunofluorescence, MLSMR starter and 10KST1 sets, primary screen (AID 487).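 For inhibition: signal is fraction of cell area covered by stained E-selectin grains.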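 For nuclei count: 100% = median nuclei count of all wells on the same plate.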 To be noted: HUVEC TNFalpha-induced E-selectin immunofluorescence imaging, at 2 µM; inhibition: stronger effect = higher value; nuclei count: measured here: cell number, toxicity.
Assay [4] has as its target Voltage-gated potassium channel subunit beta-2 (Rattus norvegicus) (UniProt P62483). In words: inhibitors of rat Kvbeta2 reductase activity – biochemical, NADPH fluorescence, primary screen (AID 622;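 active = fluorescence slope higher than the sample average by over 3 SD, cut at about -0.22 in these data, passing the limit was not always enough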;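 note: slope of raw intensity against log time taken from 70 to 1610 s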). The settings on record: recombinant KvBeta, 4-cyanobenzaldehyde reduction, at 10 µM, stronger effect = higher value.
Assay [5] has the same target. Kind of assay: enhancers of rat Kvbeta2 NADPH turnover – biochemical, NADPH fluorescence, primary screen (AID 623;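 active = NADPH fluorescence slope more negative than the mean of all samples by about 3 SD, 99.7% confidence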;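 note: fluorescence intensity change per second fitted from 20 to 320 s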). To be noted: Recombinant KvBeta, NADPH fluorescence decrease slope, 10 min; at 10 µM; stronger effect = lower value.
Assay [6] addresses Alpha-2C adrenergic receptor (Homo sapiens) (UniProt P18825). Kind of assay: compounds altering alpha2C-coupled GIRK flux – cell-based, HEK293 alpha2C/GIRK1/2, thallium flux, primary screen (AID 624;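 active = fluorescence slope after compound addition differing from the mean of all screened samples at 99.7% confidence, in either direction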;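 note: slope of fluorescence ratio to pre-addition baseline per second over 15 to 24 s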). The settings on record: thallium flux BTC fluorescence, at 10 µM, actives lie on both sides.
A short description of assay [7]: blockers of RIG-like receptor reporter activation – cell-based, Sendai virus stimulus, luciferase, 10K MLSCN set, TLR/RLR signaling modifier project, primary screen (AID 602276;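 active = inhibition at or above 50% at 10 µM; inactive = inhibition below 50%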;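 note: firefly luciferase from ISG56 promoter only with Renilla not read in this screen; 0% = Sendai virus plus DMSO and 100% = medium plus DMSO without virus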). To be noted: HEK293 RL24 IRF3 luciferase reporter, at 10 µM, stronger effect = higher value. For orientation: A reporter such as luciferase makes a cellular process visible.
Assay [8] is described as follows: TLR3 IRF3 reporter activation blockers – cell-based, poly I:C stimulus, luciferase, 10K MLSCN set, primary screen (AID 602277;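 active = inhibition of the reporter signal at or above 50%; inactive = inhibition below 50%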). To be noted: HEK293-TLR3 RL24 IRF3 luciferase reporter, at 10 µM, stronger effect = higher value.

Consider nine compounds from PubChem BioAssay.

Activity calls are given as the source filed them.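 Rule for the calls, unless noted: active = visually confirmed hit in the image check and inhibition above 20%; inconclusive = visually confirmed hit but inhibition not above 20%; inactive = no visual hit in the image check.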

As a reminder, the inhibition is the relative decrease from the control value, in per cent.

Sequence of Voltage-gated potassium channel subunit beta-2 (Rattus norvegicus) (P62483 whole entry, looked up): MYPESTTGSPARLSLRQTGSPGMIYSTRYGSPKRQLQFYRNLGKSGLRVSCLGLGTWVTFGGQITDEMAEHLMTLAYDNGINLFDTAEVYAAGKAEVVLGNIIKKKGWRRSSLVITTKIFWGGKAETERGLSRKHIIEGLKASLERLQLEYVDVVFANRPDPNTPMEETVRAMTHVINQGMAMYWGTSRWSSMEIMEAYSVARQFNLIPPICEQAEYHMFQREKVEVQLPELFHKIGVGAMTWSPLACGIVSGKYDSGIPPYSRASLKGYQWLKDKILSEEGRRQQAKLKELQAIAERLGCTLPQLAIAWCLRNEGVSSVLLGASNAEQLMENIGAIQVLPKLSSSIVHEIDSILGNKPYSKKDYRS
Sequence of Alpha-2C adrenergic receptor (Homo sapiens) (P18825 whole entry, looked up): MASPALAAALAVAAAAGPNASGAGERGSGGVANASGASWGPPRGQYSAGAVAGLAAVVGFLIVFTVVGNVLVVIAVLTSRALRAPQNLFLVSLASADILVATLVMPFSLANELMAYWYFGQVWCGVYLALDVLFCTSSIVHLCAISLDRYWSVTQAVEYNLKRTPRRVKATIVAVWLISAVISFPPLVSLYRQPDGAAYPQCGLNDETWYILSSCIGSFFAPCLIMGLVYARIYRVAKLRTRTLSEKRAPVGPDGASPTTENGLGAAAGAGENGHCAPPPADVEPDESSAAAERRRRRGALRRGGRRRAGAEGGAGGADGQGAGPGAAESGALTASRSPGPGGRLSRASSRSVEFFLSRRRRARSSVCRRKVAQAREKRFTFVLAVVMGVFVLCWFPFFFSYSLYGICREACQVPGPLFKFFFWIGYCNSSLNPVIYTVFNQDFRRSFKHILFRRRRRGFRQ

Regarding `COC(=O)c1ccccc1NS(=O)(=O)c1ccc(F)cc1`, in assay [1], the cell count is 609. The inhibition was 2.4% (inactive) in assay [1], -22.1% (inactive) in assay [3], 9.83% (inactive) in assay [7] and 17.7% (inactive) in assay [8]. Also, the inhibition of aggregation in assay [2] is -3% (inactive). Also, the nuclei count in assay [2] stood at 99.4%; in assay [3] it was 114%. Further, the fluorescence slope in assay [4] was -0.523 (inactive). Also, the NADPH fluorescence slope in assay [5] was -3.8e-05 (inactive). Moreover, the slope in assay [6] was 0.00602 (inactive).
Consider `CN(Cc1nc(-c2ccncc2)no1)S(=O)(=O)c1ccc(Cl)cc1`, for which, in assay [1], the cell count is 601. Further, the inhibition was -6.4% (inactive) in assay [1], 1% (inactive) in assay [3], -18.2% (inactive) in assay [7] and -26.6% (inactive) in assay [8]. The inhibition of aggregation in assay [2] is -0.9% (inactive). Moreover, the nuclei count in assay [2] amounted to 88.3%; in assay [3], 94.8%. The fluorescence slope in assay [4] is -0.543 (inactive). The NADPH fluorescence slope in assay [5] was 6.1e-06 (inactive). Besides, in assay [6], the slope was 0.00478 (inactive).
For `C=CCNC(=O)c1cccc(Br)c1`, the cell count in assay [1] turned out to be 399. Further, the inhibition is 6.3% (inactive) in assay [1], -24.7% (inactive) in assay [3], -5.88% (inactive) in assay [7] and 7.57% (inactive) in assay [8]. In addition, the inhibition of aggregation in assay [2] is -3.3% (inactive). Besides, the nuclei count in assay [2] was 101%; in assay [3], 115%. Further, the fluorescence slope in assay [4] is -0.448 (inactive). The NADPH fluorescence slope in assay [5] was 1.8e-05 (inactive). Further, in assay [6], the slope was 0.00497 (inactive).
For `CN1CCN(c2oc(COc3ccc(-c4ccccc4)cc3)nc2C#N)CC1`, the cell count in assay [1] worked out at 3. The inhibition is 117% (active) in assay [1], -35.9% (inactive) in assay [3], 8.52% (inactive) in assay [7] and -19.8% (inactive) in assay [8]. The inhibition of aggregation in assay [2] is 18.4% (inactive). Further, the values for the nuclei count in assay [2] and in assay [3] were 98.4% and 111%, respectively. For the same compound, the fluorescence slope in assay [4] is -0.425 (inactive). Besides, in assay [5], the NADPH fluorescence slope is 1e-05 (inactive). The slope in assay [6] is 0.00577 (inactive).
As for `CC1CC(=O)c2cnc(NCC3CCCO3)nc2C1` (centres undefined), the cell count in assay [1] came out at 613. For the same compound, the inhibition in assay [1] was 13.9% (inactive); in assay [3] it was 12.9% (inactive); in assay [7], 6.29% (inactive); in assay [8], -1.06% (inactive). In assay [2], the inhibition of aggregation was -14% (inactive). Moreover, the figures for the nuclei count in assay [2] and in assay [3] were 106% and 107%, respectively. Moreover, in assay [4], the fluorescence slope is -0.404 (inactive). In addition, in assay [5], the NADPH fluorescence slope was -2.9e-05 (inactive). Further, the slope in assay [6] is 0.00446 (inactive).
On to `COC(=O)c1c(-c2cccs2)csc1NC(=O)CN1CCOCC1`, for which the cell count in assay [1] was 345. For the same compound, the inhibition was 6% (inactive) in assay [1], -22.6% (inactive) in assay [3], 16.1% (inactive) in assay [7] and 3.26% (inactive) in assay [8]. Further, in assay [2], the inhibition of aggregation is -6.9% (inactive). Further, the nuclei count worked out at 106% in assay [2] and 119% in assay [3]. Further, the fluorescence slope in assay [4] is -0.519 (inactive). The NADPH fluorescence slope in assay [5] was -5.2e-05 (inactive). In addition, the slope in assay [6] was 0.00516 (inactive).
In the case of `CN(c1ccccc1)S(=O)(=O)c1ccc(C(=O)OCC(=O)N2CCOCC2)cc1`, the cell count in assay [1] is 420. The inhibition in assay [1] is -5.7% (inactive); in assay [3], 0.3% (inactive); in assay [7], 11.4% (inactive); in assay [8] it was 22% (inactive). For the same compound, in assay [2], the inhibition of aggregation was 8.2% (inactive). Also, the nuclei count came out at 92.9% in assay [2] and 105% in assay [3]. The fluorescence slope in assay [4] was -0.583 (inactive). In addition, the NADPH fluorescence slope in assay [5] is -6.4e-05 (inactive). Also, the slope in assay [6] is 0.00565 (inactive).
Turning to `COc1ccccc1OCCCCNCCO`, the cell count in assay [1] came out at 493. Further, the inhibition in assay [1] was 9.1% (inactive); in assay [3] it was -80.3% (inactive); in assay [7], 1.66% (inactive); in assay [8], 25.1% (inactive). For the same compound, the inhibition of aggregation in assay [2] is -4.6% (inactive). In addition, the nuclei count in assay [2] turned out to be 103%; in assay [3], 130%. In assay [4], the fluorescence slope is -0.434 (inactive). For the same compound, the NADPH fluorescence slope in assay [5] was -3.7e-05 (inactive). In addition, the slope in assay [6] is 0.00597 (inactive).
`CC(CN(C)Cc1ccccc1)OC(=O)c1ccc2c(c1)OCCO2` (centres undefined): in assay [1], the cell count came to 596. In addition, the inhibition in assay [1] is 0% (inactive); in assay [3] it was -40.2% (inactive); in assay [7], 8.96% (inactive); in assay [8] it was 8.88% (inactive). Also, the inhibition of aggregation in assay [2] was -0.4% (inactive). For the same compound, the nuclei count in assay [2] stood at 126%; in assay [3], 109%. The fluorescence slope in assay [4] was -0.48 (inactive). Besides, the NADPH fluorescence slope in assay [5] is -5.1e-05 (inactive). Moreover, in assay [6], the slope was 0.00539 (inactive).
